High-throughput results deposited in PubChem BioAssay by several laboratories.
Compounds with a hit are over-represented: about 2.5% of the library has one in this group of screens.
ATG4B inhibitor – ATG4B (human) cysteine protease inhibition | ATG4B cleavage of LC3-PLA2, NBD-HPC fluorescence, 1 h | inhibition, % at 8.33 µM | actives 0.51% (n = 340,000); in the data active = inhibition above about 40%
Target sequence (Q9Y4P1 whole entry, looked up): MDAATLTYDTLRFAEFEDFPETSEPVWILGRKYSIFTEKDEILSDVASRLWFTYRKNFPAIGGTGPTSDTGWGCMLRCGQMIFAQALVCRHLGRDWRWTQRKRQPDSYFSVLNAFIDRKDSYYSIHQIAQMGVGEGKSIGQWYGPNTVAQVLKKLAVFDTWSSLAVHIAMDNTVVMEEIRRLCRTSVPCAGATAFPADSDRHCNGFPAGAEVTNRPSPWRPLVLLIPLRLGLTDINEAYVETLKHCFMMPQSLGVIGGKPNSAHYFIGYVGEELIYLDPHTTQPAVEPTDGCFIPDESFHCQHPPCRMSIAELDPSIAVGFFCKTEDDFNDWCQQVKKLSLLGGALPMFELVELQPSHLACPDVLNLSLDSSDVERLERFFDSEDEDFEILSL
Efflux pump mplx – inhibitors of Candida antifungal efflux pumps expressed in yeast. S. cerevisiae Candida pump triplex, Nile Red efflux. inhibition, % at 10 µM. actives 0.44% (n = 330,000);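 active = plate passing quality check with inhibition over a set limit, or well fluorescence over plate mean plus 4 SD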;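 also: Nile Red retained in pooled yeast measured as flow cytometry median fluorescence; higher means more Nile Red kept so more efflux inhibition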
AI-2 QS mod – modulates the Vibrio harveyi AI-2 quorum sensing system. Vibrio harveyi JMH597 AI-2 luminescence/OD600 ratio, 9 h; hits give low values; strain lacks LuxN and CqsS sensors; 0 = neutral-control median. activity change, % at 7.5 µM. actives 0.4% (n = 300,000); in the data active = activity change below about -75%, passing the limit was not always enough;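 also: luminescence divided by OD600 gain over 9 h not by final OD600 alone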
V-ATPase pH – yeast V-ATPase proton transport regulation by pHLuorin; S. cerevisiae, pHLuorin cytosolic pH fluorescence; response, % at 10 µM; actives 0.37% (n = 350,000); in the data active = response mostly above about 7.3%, no sharp cut-off; inactive = mostly below about 5.4%; also: actives read high
SUMO Mot1 rescue – SUMOylation pathway inhibition by Mot1-301 growth rescue | growth rescue, % at 18.8 µM | S. cerevisiae Mot1-301 growth rescue, ATP luminescence, 38.5C; percent above DMSO median, 100 means doubled | AID 2716 | actives 1% (n = 320,000);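 active = every valid replicate shows activation above 250% relative to neutral control wells; inactive = the rest, any valid replicate at or below 250%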
VATPase regulator – regulators of yeast V-ATPase proton transport. shares compounds with V-ATPase pH. S. cerevisiae pHLuorin cytosolic pH. response, % at 10 µM. actives 2% (n = 980); in the data active = response above about 24%
Hits are given with their value.

COc1cc(C=C(c2nc3ccccc3s2)c2nc3ccccc3s2)ccc1O was read as ATG4B inhibitor inactive, Efflux pump mplx inactive, AI-2 QS mod inactive, V-ATPase pH inactive and SUMO Mot1 rescue inactive.
For Nc1ccccc1NC1CCCCC1 the results were ATG4B inhibitor inactive and V-ATPase pH inactive.
CCCCCCCC(=O)N/N=C(\C)c1ccc(N)cc1 was read as Efflux pump mplx inactive, AI-2 QS mod inactive and SUMO Mot1 rescue inactive.
`CCCCCn1nc(C(=O)N(CC(C)C)c2c(N)n(CCCC)c(=O)[nH]c2=O)c2ccccc2c1=O` gave ATG4B inhibitor inactive, Efflux pump mplx inactive, AI-2 QS mod inactive, V-ATPase pH 22, SUMO Mot1 rescue inactive and VATPase regulator inactive.
Screening CC/C(C)=N\NC(=O)CNC(=O)c1ccc(Cl)cc1Cl returned ATG4B inhibitor inactive, Efflux pump mplx inactive, AI-2 QS mod inactive, V-ATPase pH 12, SUMO Mot1 rescue inactive and VATPase regulator inactive.
For C#CCNC(=O)C1=C[C@H](c2ccc(Br)cc2)[C@@H](CCCO)[C@H](OCC)O1 the results were ATG4B inhibitor inactive, Efflux pump mplx inactive, AI-2 QS mod inactive, V-ATPase pH inactive and SUMO Mot1 rescue inactive.
CN(C)C(=O)CN1CCN(c2nc3nonc3nc2N2CCCCC2)CC1 was read as ATG4B inhibitor inactive, Efflux pump mplx inactive, AI-2 QS mod inactive, V-ATPase pH 12.7, SUMO Mot1 rescue inactive and VATPase regulator inactive.
`Cc1ccccc1N1CCN(C2=NC(=O)/C(=C/c3cn[nH]c3-c3ccccc3)S2)CC1` gave ATG4B inhibitor inactive, Efflux pump mplx inactive, AI-2 QS mod inactive, V-ATPase pH 8.3, SUMO Mot1 rescue inactive and VATPase regulator inactive.
For CN(C)c1ccnc(Oc2ccc(Cl)cc2)c1C#N the results were ATG4B inhibitor inactive, Efflux pump mplx inactive, AI-2 QS mod inactive, V-ATPase pH inactive and SUMO Mot1 rescue inactive.
Screening COc1cc(-c2ccc3oc(-c4ccsc4)c(C#CC4(O)CCCCC4)c3c2)cc(OC)c1OC returned ATG4B inhibitor inactive, AI-2 QS mod inactive, V-ATPase pH inactive and SUMO Mot1 rescue inactive.
`C/C(=N\NC(=O)c1ccc(Cl)cc1)c1cccc(NC(=O)c2cccnc2)c1` gave ATG4B inhibitor inactive, Efflux pump mplx inactive, AI-2 QS mod inactive, V-ATPase pH inactive and SUMO Mot1 rescue inactive.
`O=C(COC(=O)c1ncc(Cl)c(Cl)c1Cl)Nc1ccccc1OC(F)F` gave ATG4B inhibitor inactive, Efflux pump mplx inactive, AI-2 QS mod inactive, V-ATPase pH inactive and SUMO Mot1 rescue inactive.
Screening Cc1nnc(SCC(=O)Nc2ccc(S(=O)(=O)N3CCCCC3)cc2)s1 returned ATG4B inhibitor inactive, Efflux pump mplx inactive, AI-2 QS mod inactive, V-ATPase pH inactive and SUMO Mot1 rescue inactive.
`Cc1ccccc1NC(=O)c1nn(C)c2c1CS(=O)(=O)c1ccccc1-2` gave ATG4B inhibitor inactive, Efflux pump mplx inactive, AI-2 QS mod inactive, V-ATPase pH inactive and SUMO Mot1 rescue inactive.
Screening Cc1ccc(C(=O)N2N=C(c3cccc(NS(C)(=O)=O)c3)CC2c2cccs2)cc1 (configuration not stated) returned ATG4B inhibitor inactive, Efflux pump mplx inactive, AI-2 QS mod inactive, V-ATPase pH inactive and SUMO Mot1 rescue inactive.
`CCOC(=O)Cc1cc(=O)n2[nH]c(C)c(-c3ccccc3OC)c2n1` gave ATG4B inhibitor inactive, Efflux pump mplx inactive, AI-2 QS mod inactive, V-ATPase pH 19, SUMO Mot1 rescue inactive and VATPase regulator inactive.
For O=C(C[C@@H]1C/C=C\CCC(=O)O[C@H](c2ccccc2)CNC1=O)N[C@H](CO)Cc1ccccc1 the results were ATG4B inhibitor inactive, Efflux pump mplx inactive, V-ATPase pH inactive and SUMO Mot1 rescue inactive.
`Cc1ccc(O)c(-c2[nH]ncc2C(=O)c2ccc(Br)cc2)c1` gave ATG4B inhibitor inactive, Efflux pump mplx inactive, AI-2 QS mod inactive, V-ATPase pH inactive and SUMO Mot1 rescue inactive.
For O=C(COc1coc(CN2CCCc3ccccc32)cc1=O)Nc1ccc([N+](=O)[O-])cc1 the results were ATG4B inhibitor inactive, Efflux pump mplx inactive, AI-2 QS mod inactive, V-ATPase pH 7.4, SUMO Mot1 rescue inactive and VATPase regulator inactive.
Screening Cn1ccnc1SCC(=O)Nc1ccc2c(c1)OC(F)(F)O2 returned Efflux pump mplx inactive, AI-2 QS mod inactive and SUMO Mot1 rescue inactive.
`CC(C1CC2CCC1C2)n1c(COc2ccccc2F)nnc1SCC(N)=O` (configuration not stated) gave ATG4B inhibitor inactive, Efflux pump mplx inactive, AI-2 QS mod inactive, V-ATPase pH inactive and SUMO Mot1 rescue inactive.
For Cc1ccc(NC(=O)c2cncc(Br)c2)c([N+](=O)[O-])c1 the results were ATG4B inhibitor inactive, Efflux pump mplx inactive, AI-2 QS mod inactive, V-ATPase pH inactive and SUMO Mot1 rescue inactive.
`Cn1nc(C(=O)N2CCN(c3ccc(Cl)cc3)CC2)c2c1-c1ccccc1S(=O)(=O)C2` gave ATG4B inhibitor inactive, Efflux pump mplx inactive, AI-2 QS mod inactive, V-ATPase pH 8.6, SUMO Mot1 rescue inactive and VATPase regulator inactive.
For Cc1ccsc1CN(C(=O)c1ccc([N+](=O)[O-])cc1)C1CCS(=O)(=O)C1 (configuration not stated) the results were ATG4B inhibitor inactive, Efflux pump mplx inactive, AI-2 QS mod inactive, V-ATPase pH inactive and SUMO Mot1 rescue inactive.
Cc1cc(=O)[nH]n(CCO)c1=O was read as ATG4B inhibitor inactive, Efflux pump mplx inactive, AI-2 QS mod inactive, V-ATPase pH 13, SUMO Mot1 rescue inactive and VATPase regulator inactive.
`Cc1cc(C)nc(NN2C(=O)/C(=C/c3ccc(O)cc3)SC2=S)n1` gave ATG4B inhibitor inactive, Efflux pump mplx inactive, AI-2 QS mod inactive, V-ATPase pH inactive and SUMO Mot1 rescue inactive.
For CCCc1nc2sc3c(c2c(=O)n1NC(=O)CCC(=O)O)CCCC3 the results were ATG4B inhibitor inactive, Efflux pump mplx inactive, AI-2 QS mod inactive, V-ATPase pH 8.6, SUMO Mot1 rescue inactive and VATPase regulator inactive.
`O=C(Nc1ccc(Cl)cc1Cl)c1ccc(Br)o1` gave ATG4B inhibitor inactive, Efflux pump mplx inactive, AI-2 QS mod inactive, V-ATPase pH inactive and SUMO Mot1 rescue inactive.
Screening O=C(Cn1ncc2c1-c1ccccc1OC2)Nc1ccc(S(=O)(=O)N2CCCCC2)cc1 returned ATG4B inhibitor inactive, Efflux pump mplx inactive, V-ATPase pH 11.8, SUMO Mot1 rescue inactive and VATPase regulator inactive.
Screening COc1cccc(C(=O)NCC(=O)N2CCC3(CC2)NCCc2[nH]cnc23)c1OC returned ATG4B inhibitor inactive, Efflux pump mplx inactive, AI-2 QS mod inactive, V-ATPase pH inactive and SUMO Mot1 rescue inactive.
Screening CS(=O)(=O)Nc1ccccc1C(=O)Nc1ccccc1C(=O)N1CCCC1 returned ATG4B inhibitor inactive, Efflux pump mplx inactive, AI-2 QS mod inactive, V-ATPase pH inactive and SUMO Mot1 rescue inactive.
Screening CN=C1CC(SC)=C1c1ccc(C)cc1 returned ATG4B inhibitor inactive, Efflux pump mplx inactive, AI-2 QS mod inactive, V-ATPase pH inactive and SUMO Mot1 rescue inactive.
`O=C(O)CC(CNS(=O)(=O)c1ccccc1)c1ccccc1` (configuration not stated) gave ATG4B inhibitor inactive, Efflux pump mplx inactive, AI-2 QS mod inactive, V-ATPase pH 7.1, SUMO Mot1 rescue inactive and VATPase regulator inactive.
